Test [1] can be described thus: CLD_ACTIN_6hr: CellzDirect (CLD) Gene Expression Assay for Baseline Control (Actin) at 6 hours (AID 2283676).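 Also: active means increased actin mRNA relative to DMSO vehicle.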 A digest of the protocol: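 Primary human hepatocytes dosed with fresh chemical solutions (vehicle 0.2% DMSO), harvested at 6 h. Actin mRNA quantified by quantitative nuclease protection assay with chemiluminescent read-out, as background control relative to DMSO.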

Read-out in test [2]: Cytochrome P450 2B6 (Homo sapiens) (UniProt P20813)
As to the kind of experiment: CLD_CYP2B6_6hr: CellzDirect (CLD) Gene Expression Assay for xenobiotic metabolism (CYP2B6) at 6 hours (AID 2283677).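 Also: actives raise CYP2B6 transcript above DMSO baseline so AC50 marks an inducer.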 The gist of the method:
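Primary human hepatocytes dosed with chemicals at multiple concentrations, vehicle 0.2% DMSO; CYP2B6 mRNA induction measured 6 h after dosing by quantitative nuclease protection assay with chemiluminescence, gain of signal fitted relative to DMSO.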

Test [3] is described as follows: CCTE_Padilla_ZF_144hpf_TERATOSCORE: (Legacy) CCTE's 144 Hour Post-fertilization zebrafish Assay Teratoscore, Padilla Lab (AID 2283679; active = hit-call score of the fitted dose curve at least 0.9, where 1 is the maximum; inactive = score below 0.9;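 as to AC50: zebrafish embryos with chorions exposed by immersion from 6-8 hpf to 5 dpf with daily renewal; teratogenicity score from eye scoring of death hatching and malformations at 144 hpf; higher score means more developmental defects relative to DMSO baseline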). A digest of the protocol: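 Larvae scored by eye at 144 hpf for death, hatching and malformations after a day in clean Hanks'. Before that, daily-renewed exposure at 80 uM (0.4% DMSO, 26C) from roughly 6-8 hpf through 5 dpf, 4 embryos per chemical.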

Read-out in test [4]: Cytochrome P450 3A4 (Homo sapiens) (UniProt P08684)
Description: CLD_CYP3A4_6hr: CellzDirect (CLD) Gene Expression Assay for xenobiotic metabolism (CYP3A4) at 6 hours (AID 2283680). The gist of the method:
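Primary human hepatocytes (two donor preparations) dosed; CYP3A4 mRNA harvested at 6 h and quantified by qNPA chemiluminescence. Gain of signal fitted against 0.2% DMSO vehicle; cytotoxicity flagged by phase-contrast morphology.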

Read-out in test [5]: Glyceraldehyde-3-phosphate dehydrogenase (Homo sapiens) (UniProt P04406)
Description: CLD_GAPDH_6hr: CellzDirect (CLD) Gene Expression Assay for Baseline Control (Glyceraldehyde 3-phosphate dehydrogenase) at 6 hours (AID 2283681).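 Also: active means increased signal relative to DMSO vehicle.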 A digest of the protocol: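 Primary human hepatocytes from two donor preparations, dosed at multiple concentrations with 0.2% DMSO vehicle; GAPDH mRNA measured 6 h after dosing by chemiluminescent quantitative nuclease protection assay (qNPA) on denatured lysates. Serves as background control; cytotoxicity annotated by morphology.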

Read-out in test [6]: HMG-CoA synthase (HMGCS2), HMGCS2 (gene 3158)
Description: CLD_HMGCS2_6hr: CellzDirect (CLD) Gene Expression Assay for HMG-CoA synthase (HMGCS2) at 6 hours (AID 2283682).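 Also: actives raise HMGCS2 transcript above the 0.2% DMSO vehicle baseline.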 A digest of the protocol: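 Primary human hepatocytes dosed daily with fresh chemical, 0.2% DMSO vehicle; HMGCS2 mRNA measured at 6 h by qNPA chemiluminescence. Gain of signal fitted against DMSO; cytotoxicity flagged from phase-contrast morphology.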

Read-out in test [7]: xenobiotic metabolism (CYP1A2), CYP1A2 (gene 1544)
As to the kind of experiment: CLD_CYP1A2_24hr: CellzDirect (CLD) Gene Expression Assay for xenobiotic metabolism (CYP1A2) at 24 hours (AID 2283683). A digest of the protocol: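 Primary human hepatocytes from two donor preparations dosed daily with multiple concentrations of chemical, 0.2% DMSO vehicle. CYP1A2 mRNA at 24 h quantified by qNPA chemiluminescence; gain of signal analyzed relative to DMSO. Cytotoxicity flagged by phase-contrast morphology.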

Read-out in test [8]: Glyceraldehyde-3-phosphate dehydrogenase (Homo sapiens) (UniProt P04406)
Description: CLD_GAPDH_24hr: CellzDirect (CLD) Gene Expression Assay for Baseline Control (Glyceraldehyde 3-phosphate dehydrogenase) at 24 hours (AID 2283692). A digest of the protocol: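 Primary human hepatocytes (two donor preparations) dosed daily for two days, 0.2% DMSO vehicle; GAPDH mRNA measured at 24 h by qNPA chemiluminescence as a background control, gain-of-signal fitted against DMSO.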

Read-out in test [9]: alkyl and aryl transferase (GSTA2), GSTA2 (gene 2939)
As to the kind of experiment: CLD_GSTA2_24hr: CellzDirect (CLD) Gene Expression Assay for alkyl and aryl transferase (GSTA2) at 24 hours (AID 2283693). A digest of the protocol:
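Primary human hepatocytes (two donor preparations) dosed daily for two days with chemicals at multiple concentrations (vehicle 0.2% DMSO); GSTA2 mRNA at 24 h measured by qNPA chemiluminescence, gain-of-signal versus DMSO.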

Read-out in test [10]: ABC Transporter (ABCB1), ABCB1 (gene 5243)
As to the kind of experiment: CLD_ABCB1_48hr: CellzDirect (CLD) Gene Expression Assay for ABC Transporter (ABCB1) at 48 hours (AID 2283695).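 As to AC50: potency for induction meaning increase of mRNA over DMSO vehicle.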 A digest of the protocol: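 Primary human hepatocytes from two donor preparations dosed daily on two consecutive days with 0.2% DMSO vehicle. Harvest at 48 h. ABCB1 mRNA quantified by qNPA with chemiluminescence and fitted for gain of signal versus DMSO.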

Read-out in test [11]: glucuronosyltransferase (UGT1A1), UGT1A1 (gene 54658)
Description: CLD_UGT1A1_24hr: CellzDirect (CLD) Gene Expression Assay for glucuronosyltransferase (UGT1A1) at 24 hours (AID 2283696). The gist of the method: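 Primary human hepatocytes from two donor preparations were dosed (0.2% DMSO vehicle) and harvested at 24 h; UGT1A1 mRNA induction was quantified by chemiluminescent qNPA, fitted as gain relative to DMSO.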

Read-out in test [12]: Cytochrome P450 3A4 (Homo sapiens) (UniProt P08684)
As to the kind of experiment: CLD_CYP3A4_48hr: CellzDirect (CLD) Gene Expression Assay for xenobiotic metabolism (CYP3A4) at 48 hours (AID 2283698). The gist of the method: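 Primary human hepatocytes from two donor preparations dosed daily for two days with multiple chemical concentrations, 0.2% DMSO vehicle. CYP3A4 mRNA at 48 h by quantitative nuclease protection assay, chemiluminescence, positive fit versus DMSO; cytotoxicity flagged morphologically.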

Read-out in test [13]: ABC Transporter (ABCB1), ABCB1 (gene 5243)
As to the kind of experiment: CLD_ABCB1_24hr: CellzDirect (CLD) Gene Expression Assay for ABC Transporter (ABCB1) at 24 hours (AID 2283684). The gist of the method:
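Primary human hepatocytes, two donor preparations, dosed daily with fresh solutions; vehicle 0.2% DMSO; harvested at 24 h. ABCB1 mRNA measured by quantitative nuclease protection assay (chemiluminescence); morphology-based cytotoxicity annotated.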

Read-out in test [14]: Cytochrome P450 2B6 (Homo sapiens) (UniProt P20813)
Description: CLD_CYP2B6_48hr: CellzDirect (CLD) Gene Expression Assay for xenobiotic metabolism (CYP2B6) at 48 hours (AID 2283699).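 Also: actives raise transcript level above DMSO so potency reflects induction.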 A digest of the protocol:
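Primary human hepatocytes dosed daily for two days over multiple concentrations, 0.2% DMSO vehicle; CYP2B6 mRNA quantified at 48 h by qNPA chemiluminescence. Induction fitted as gain of signal versus DMSO; cytotoxicity annotated by morphology.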

Read-out in test [15]: Cytochrome P450 2C19 (Homo sapiens) (UniProt P33261)
As to the kind of experiment: CLD_CYP2C19_48hr: CellzDirect (CLD) Gene Expression Assay for xenobiotic metabolism (CYP2C19) at 48 hours (AID 2283700).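 Also: fitted upward so actives raise CYP2C19 mRNA above the 0.2% DMSO vehicle.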 The gist of the method:
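Primary human hepatocytes (two donor preparations) dosed daily for two days, harvested at 48 h; CYP2C19 mRNA induction measured by qNPA chemiluminescence. Gain-of-signal fitted relative to 0.2% DMSO vehicle as baseline.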

Read-out in test [16]: Cytochrome P450 2C19 (Homo sapiens) (UniProt P33261)
Description: CLD_CYP2C19_24hr: CellzDirect (CLD) Gene Expression Assay for xenobiotic metabolism (CYP2C19) at 24 hours (AID 2283687).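 Also: activity means mRNA induction above DMSO vehicle baseline.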 The gist of the method:
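Primary human hepatocytes (two donor preparations) dosed daily with fresh test chemical in 0.2% DMSO vehicle; CYP2C19 mRNA induction measured at 24 h by quantitative nuclease protection assay with chemiluminescence, fitted for gain of signal versus DMSO.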

Read-out in test [17]: Cytochrome P450 2B6 (Homo sapiens) (UniProt P20813)
As to the kind of experiment: CLD_CYP2B6_24hr: CellzDirect (CLD) Gene Expression Assay for xenobiotic metabolism (CYP2B6) at 24 hours (AID 2283686). A digest of the protocol: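 Primary human hepatocytes dosed daily for two days with fresh solutions, harvested at 24 hours; mRNA induction quantified by qNPA chemiluminescence, gain of signal vs 0.2% DMSO vehicle. Cytotoxicity annotated from phase-contrast morphology.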

Read-out in test [18]: sulfotransferase (SULT2A), SULT2A1 (gene 6822)
Description: CLD_SULT2A_24hr: CellzDirect (CLD) Gene Expression Assay for sulfotransferase (SULT2A) at 24 hours (AID 2283694). A digest of the protocol:
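Primary human hepatocytes from two donor preparations were dosed daily with fresh solutions, vehicle 0.2% DMSO. At 24 h, lysates went to quantitative nuclease protection (qNPA) with S1 digestion and chemiluminescent readout. Cytotoxicity was annotated from phase-contrast morphology.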

Results filed as inconclusive are left out. The source made the active and inactive calls. The calls were made as follows, unless noted: active = hit-call score of the fitted dose curve at least 0.9, where 1 is the maximum; inconclusive = response in the unintended direction; inactive = score below 0.9.

Chain of Cytochrome P450 3A4 (Homo sapiens) (P08684 whole entry, looked up): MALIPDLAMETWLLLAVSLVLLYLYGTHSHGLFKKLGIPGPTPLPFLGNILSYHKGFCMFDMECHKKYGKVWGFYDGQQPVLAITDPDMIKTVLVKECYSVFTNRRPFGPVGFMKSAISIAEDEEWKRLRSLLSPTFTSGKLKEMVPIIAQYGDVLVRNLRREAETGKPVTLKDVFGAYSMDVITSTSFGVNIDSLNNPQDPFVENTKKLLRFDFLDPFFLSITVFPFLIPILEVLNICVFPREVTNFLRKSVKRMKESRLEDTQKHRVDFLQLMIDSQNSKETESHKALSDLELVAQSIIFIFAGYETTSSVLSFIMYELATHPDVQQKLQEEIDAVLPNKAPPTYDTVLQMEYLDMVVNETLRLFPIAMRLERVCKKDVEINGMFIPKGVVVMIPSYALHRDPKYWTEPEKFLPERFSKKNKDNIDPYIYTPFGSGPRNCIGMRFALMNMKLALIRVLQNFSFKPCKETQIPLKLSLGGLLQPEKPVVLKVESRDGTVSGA
Chain of Cytochrome P450 2C19 (Homo sapiens) (P33261 whole entry, looked up): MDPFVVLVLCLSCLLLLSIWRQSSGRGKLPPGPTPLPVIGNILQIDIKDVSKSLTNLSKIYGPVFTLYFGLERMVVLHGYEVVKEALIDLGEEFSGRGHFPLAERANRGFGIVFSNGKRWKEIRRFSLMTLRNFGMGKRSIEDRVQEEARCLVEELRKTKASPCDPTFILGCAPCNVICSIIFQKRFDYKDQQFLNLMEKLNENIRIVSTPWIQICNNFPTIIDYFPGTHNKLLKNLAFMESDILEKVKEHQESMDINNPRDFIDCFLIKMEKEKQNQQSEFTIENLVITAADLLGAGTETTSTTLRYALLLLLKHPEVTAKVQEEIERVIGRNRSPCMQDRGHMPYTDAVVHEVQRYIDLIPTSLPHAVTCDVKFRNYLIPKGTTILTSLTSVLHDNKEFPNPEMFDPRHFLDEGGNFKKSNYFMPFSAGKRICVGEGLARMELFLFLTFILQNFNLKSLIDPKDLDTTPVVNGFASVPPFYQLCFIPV
Chain of Glyceraldehyde-3-phosphate dehydrogenase (Homo sapiens) (P04406 whole entry, looked up): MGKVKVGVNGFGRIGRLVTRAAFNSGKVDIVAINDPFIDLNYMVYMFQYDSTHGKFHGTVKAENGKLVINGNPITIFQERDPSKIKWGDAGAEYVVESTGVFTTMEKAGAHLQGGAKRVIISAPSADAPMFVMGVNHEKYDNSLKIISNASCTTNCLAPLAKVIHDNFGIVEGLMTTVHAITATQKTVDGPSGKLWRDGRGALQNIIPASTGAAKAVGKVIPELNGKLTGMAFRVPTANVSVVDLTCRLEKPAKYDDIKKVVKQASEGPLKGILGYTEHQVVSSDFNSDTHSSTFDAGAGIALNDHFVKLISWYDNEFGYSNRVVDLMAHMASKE

As to `CCCOCC(=Nc1ccc(Cl)cc1C(F)(F)F)n1ccnc1`, the result in test [1], in test [4], in test [5], in test [6], in test [8] and in test [9] was inactive. Moreover, the molecule was classed as inactive in test [10] and in test [11]. Also, the half-maximal activity concentration (AC50) (in general, the concentration at which the activity in the assay is half-maximal) in test [2] was 1.15 µM (active); in test [3], 2.07 µM (active); in test [7] it was 1.89 µM (active); in [12] it was 1.89 µM (active).
Turning to `CSC1=N[C@@](C)(c2ccccc2)C(=O)N1Nc1ccccc1`, the call in [1], in test [4], in test [5], in [6], in test [13] and in test [9] was inactive. Also, the outcome in test [10] and in test [12] was inactive. Besides, the concentration at half-maximal activity (AC50) in test [3] is 3.03 µM (active); in test [7], 3.97 µM (active); in test [14], 1.16 µM (active).
With `COP(=O)(NC(C)=O)SC` (configuration not stated), the molecule was called inactive in test [1], in [3], in test [4], in test [5], in test [7] and in test [8]. Further, the call in test [10], in test [11] and in [15] was inactive.
On to `CC[C@H](C)[C@H]1O[C@]2(C=C[C@@H]1C)C[C@@H]1C[C@@H](C/C=C(\C)[C@@H](O[C@H]3C[C@H](OC)[C@@H](O[C@H]4C[C@H](OC)[C@@H](NC)[C@H](C)O4)[C@H](C)O3)[C@@H](C)/C=C/C=C3\CO[C@@H]4[C@H](O)C(C)=C[C@@H](C(=O)O1)[C@]34O)O2`, for which the molecule was classed as inactive in [1], in test [4], in test [6], in [7], in test [13] and in test [16]. The outcome in test [8] and in test [10] was inactive. In test [3], the AC50 is 3.41 µM (active).
Regarding `CCOP(=S)(OCC)Oc1cc(C)nc(C(C)C)n1`, the result in test [1], in test [4], in test [5], in [6] and in test [9] was inactive. Moreover, the AC50 in test [2] is 1.96 µM (active); in test [3], 62.7 µM (active); in test [7] it was 7.6 µM (active); in test [17], 0.747 µM (active); in test [11] it was 1.92 µM (active).
Take `COc1ccc(C(=CC(=O)N2CCOCC2)c2ccc(Cl)cc2)cc1OC`: the result in [1], in test [8], in [9] and in test [11] was inactive. Further, the AC50 is 4.1 µM (active) in test [2]; 23.6 µM (active) in test [3]; 2.29 µM (active) in [4]; 3.59 µM (active) in [17]; 31 µM (active) in test [10]; 1.9 µM (active) in test [12]. Further, the AC50 in test [14] is 3.59 µM (active).
In the case of `CSc1nnc(C(C)(C)C)c(=O)n1N`, the result in [1], in test [3], in test [4], in [5], in test [6] and in test [13] was inactive. For the same molecule, the molecule was called inactive in test [8], in test [9] and in [18]. The AC50 was 10.9 µM (active) in [2], 20 µM (active) in test [7], 20 µM (active) in test [17] and 20 µM (active) in test [14].
For the molecule `C[Si](Cn1cncn1)(c1ccc(F)cc1)c1ccc(F)cc1`, the molecule was classed as inactive in [1], in test [5], in [6], in [9] and in test [11]. Further, the AC50 in test [3] was 9.34 µM (active); in test [7], 1.89 µM (active); in test [10] it was 4.36 µM (active).
With `COc1cc(OC)nc(Sc2cccc(Cl)c2C(=O)O)n1`, the call in [1], in test [3], in test [5], in [6], in [8] and in test [9] was inactive. Moreover, the outcome in [10] and in [15] was inactive. Moreover, the AC50 in test [12] is 35.2 µM (active).

These data come from PubChem BioAssay (EPA / NIEHS).
